# Measurements taken from PubChem BioAssay.
# Values joined by “and” are separate entries in the source; they are usually repeats but may differ in a detail not shown here. Equal entries are not always repeated. Active and inactive are the calls of the source.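 How the source made its calls, unless noted: active means z-score of at least 1.8 in each of two replicates, scored against plate mean and spread of sample wells; inactive means the rest.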
# Tests used:
# [1] = molecular target: 6-phosphogluconate dehydrogenase, decarboxylating (Homo sapiens) (UniProt P52209); experiment: 6PGD enzyme inhibitors, primary screen, biochemical, human, recombinant enzyme, NADPH absorbance (AID 1159550;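 active means at least 20% inhibition of 6-phosphogluconate dehydrogenase activity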); details: recombinant 6PGD, NADPH absorbance 341 nm; at 10 µM; stronger effect = higher value
# [2] = hESC survival regulators, cell-based (AID 493140; call rule not given here;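 further: cells exposed to compounds for four days before counting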); details: human embryonic stem cell survival screen; stronger effect = higher value
# [3] = liver-stage malaria parasite growth inhibition, primary screen, cell-based, HepG2, luciferase luminescence, HepG2 viability (AID 624349; in the data active means parasite load remaining mostly below about 12%, no sharp cut-off; inactive means mostly above about 10%;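 further: 100% = mean of DMSO negative control wells on the same plate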); details: P. berghei liver stage in HepG2, luciferase luminescence, concentration not given here; parasite load remaining: stronger effect = lower value; viability: measured here: HepG2 viability without parasites
# [4] = stimulators of insulin release from INS-1E, primary screen, cell-based, 5 mM glucose, NPC library (AID 1117329;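 active means compound raises insulin release from rat beta cells at 5 mM glucose, no numeric limit stated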); details: rat INS-1E insulin secretion, at 10 µM, stronger effect = higher value
# [5] = growth inhibition of GSK3B-pretreated HCT116 cells – cell-based, CellTiter-Glo, 0.2 to 20 µM (AID 1117336;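 active means compounds lowering colon cancer cell viability after pretreatment blocking the GSK3B kinase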); details: HCT116 viability after GSK3B inhibitor, at 20 µM, stronger effect = higher value
# [6] = inhibition of endothelial tube formation, primary screen, imaging, VEGF stimulated, CD31 staining, tube area, NPC library (AID 1117340;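 active means compound that reduces growth-factor-driven endothelial tube area in a mixed cell culture, no cutoff stated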); details: VEGF-stimulated ADSC/ECFC co-culture, at 10 µM, stronger effect = higher value
# [7] = glucagon-like peptide 1 release enhancers, primary assay, NCI-H716 cell line, NPC library (AID 1117341;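 active means compound raises GLP1 secretion from the human gut endocrine cells, with no numeric limit stated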); details: NCI-H716 cells, at 10 µM, stronger effect = higher value
# [8] = HCT116 colon cancer cell growth inhibition, primary screen, CellTiter-Glo luminescence, NPC library (AID 1117342;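 active means compounds that lower survival of HCT116 colon cancer cells in the luminescence readout, no numeric limit stated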); details: at 20 µM (top of the series)
# [9] = CellTiter-Glo luminescent readout of SW480 viability loss, NPC library primary (AID 1117343;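 active means compounds that lower viability of the colon cancer cells in the luminescence readout, with no numeric limit stated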); details: CellTiter-Glo luminescence; at 20 µM (top of the series) unless noted
# [10] = decreased DLD-1 cellular survival, CellTiter-Glo luminescent readout, NPC compound collection, primary HTS (AID 1117346;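 active means compounds that lower survival of DLD-1 colon cancer cells in the luminescence readout, no cutoff given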); details: DLD-1 viability, CellTiter-Glo luminescence; at 20 µM (top of the series)
# [11] = sensitizers of A549 cells to miR-34 induction, primary screen, imaging, A549 dox-inducible miR-34, nuclei and caspase counts (AID 1347080;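 active means compounds whose cell count with miR-34 switched on is under 0.7 times the count with it off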); details: A549 miR-34 inducible, Hoechst nuclei count, 48 h
# [12] = survival rescue of mitochondrial mutant cells in low glucose, primary screen, MELAS cybrids, Rieske KO mouse fibroblasts, CellTiter-Glo (AID 1508586;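 active means mean z-score across replicates of 1.96 or higher in either the MELAS or the Rieske mutant cell line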;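 further: z relative to plate mean and SD of compound and empty wells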)
# [13] = molecular target: NAD(+) hydrolase SARM1 (Homo sapiens) (UniProt Q6SZW1); experiment: SARM1 TIR NADase inhibitors, cell lysate, NAD-Glo luminescence (AID 1508614;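 active means compound whose remaining NAD level is above about 45 nM, limit read from the data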); details: SAM-TIR HEK293T lysate NADase, at 1 µM, stronger effect = higher value
# [14] = molecular target: Mitogen-activated protein kinase 7 (Homo sapiens) (UniProt Q13164); experiment: ERK5 transactivation activators in reporter cells, primary screen, cell-based, HTS (AID 1508626;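 active means luciferase signal above three times the same-plate solvent-only control wells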;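 further: luciferase driven by Gal4-ERK5 fusion binding five Gal4 sites before minimal TATA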); details: HeLa Gal4-ERK5 transactivation, 18 h, at 5 µM, stronger effect = higher value
# [15] = viability rescue of complex I mutant cybrids, primary screen, cell-based, galactose medium, ATP luminescence (AID 1645843); details: complex I mutant cybrid cells, 72 h, stronger effect = higher value;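 further: positive z means more ATP and so rescue of galactose-driven cybrid death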
# [16] = modulation of C. elegans fzo-1 (AID 1259413; call rule not given here;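 further: fzo-1 mutant C. elegans worms in liquid wells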); details: C. elegans fzo-1 modulator screen, mean read-out; stronger effect = higher value
# [17] = differential killing of epithelial or mesenchymal cells, primary screen, imaging, PC-3E GFP, TEM4-18 mCherry, co-culture (AID 1345086;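 active means compounds killing one labelled cell type while sparing the other, by normalised counts and ratio limits, not self-fluorescent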;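 on all read-outs here: cells exposed to compound for 72 h before imaging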;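 on red/green cell ratio (normalised): normalised mesenchymal count divided by normalised epithelial count so high means epithelial killing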); details: imaging cell counts, at 1 µM; for red/green cell ratio (normalised): actives lie on both sides, counts scaled to control wells, 1 = unselective
# [18] = stronger effect = lower value, cell number ratio, induced over uninduced
# [19] = measured here: relative caspase fold change +Dox/-Dox
# [20] = measured here: total cells with miR-34 induction, stronger effect = lower value
# [21] = measured here: total cells without miR-34 induction
# [22] = MELAS cybrid survival, CellTiter-Glo 48 h, stronger effect = higher value
# [23] = Rieske KO mouse fibroblast survival, CellTiter-Glo 72 h
# [24] = measured here: epithelial PC-3E GFP cell survival
# [25] = measured here: mesenchymal TEM4-18 mCherry cell survival
# Chain of Mitogen-activated protein kinase 7 (Homo sapiens) (Q13164 whole entry, looked up, the tested form may be a part): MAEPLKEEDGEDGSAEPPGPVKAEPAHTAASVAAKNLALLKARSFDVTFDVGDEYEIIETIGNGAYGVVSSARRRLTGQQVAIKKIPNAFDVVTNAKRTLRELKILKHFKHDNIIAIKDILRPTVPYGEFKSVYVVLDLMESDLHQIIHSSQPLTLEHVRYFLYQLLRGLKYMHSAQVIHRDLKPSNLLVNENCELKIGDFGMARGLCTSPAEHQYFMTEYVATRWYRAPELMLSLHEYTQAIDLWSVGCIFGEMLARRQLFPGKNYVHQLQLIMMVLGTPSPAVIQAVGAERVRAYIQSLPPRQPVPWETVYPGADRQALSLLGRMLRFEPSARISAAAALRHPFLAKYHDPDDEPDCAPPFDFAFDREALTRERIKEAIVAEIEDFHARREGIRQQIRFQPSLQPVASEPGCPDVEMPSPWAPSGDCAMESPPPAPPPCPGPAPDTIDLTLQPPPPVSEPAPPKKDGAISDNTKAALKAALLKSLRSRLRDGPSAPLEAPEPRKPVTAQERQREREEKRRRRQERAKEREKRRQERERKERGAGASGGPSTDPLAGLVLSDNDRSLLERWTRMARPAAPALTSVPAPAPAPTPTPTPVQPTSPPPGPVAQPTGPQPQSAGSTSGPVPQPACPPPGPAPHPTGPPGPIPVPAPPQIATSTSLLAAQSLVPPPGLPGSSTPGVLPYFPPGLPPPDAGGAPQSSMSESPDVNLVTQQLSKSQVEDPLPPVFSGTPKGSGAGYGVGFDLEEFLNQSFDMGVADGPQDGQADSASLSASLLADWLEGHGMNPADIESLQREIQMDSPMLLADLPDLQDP
# Chain of NAD(+) hydrolase SARM1 (Homo sapiens) (Q6SZW1 whole entry, looked up, the tested form may be a part): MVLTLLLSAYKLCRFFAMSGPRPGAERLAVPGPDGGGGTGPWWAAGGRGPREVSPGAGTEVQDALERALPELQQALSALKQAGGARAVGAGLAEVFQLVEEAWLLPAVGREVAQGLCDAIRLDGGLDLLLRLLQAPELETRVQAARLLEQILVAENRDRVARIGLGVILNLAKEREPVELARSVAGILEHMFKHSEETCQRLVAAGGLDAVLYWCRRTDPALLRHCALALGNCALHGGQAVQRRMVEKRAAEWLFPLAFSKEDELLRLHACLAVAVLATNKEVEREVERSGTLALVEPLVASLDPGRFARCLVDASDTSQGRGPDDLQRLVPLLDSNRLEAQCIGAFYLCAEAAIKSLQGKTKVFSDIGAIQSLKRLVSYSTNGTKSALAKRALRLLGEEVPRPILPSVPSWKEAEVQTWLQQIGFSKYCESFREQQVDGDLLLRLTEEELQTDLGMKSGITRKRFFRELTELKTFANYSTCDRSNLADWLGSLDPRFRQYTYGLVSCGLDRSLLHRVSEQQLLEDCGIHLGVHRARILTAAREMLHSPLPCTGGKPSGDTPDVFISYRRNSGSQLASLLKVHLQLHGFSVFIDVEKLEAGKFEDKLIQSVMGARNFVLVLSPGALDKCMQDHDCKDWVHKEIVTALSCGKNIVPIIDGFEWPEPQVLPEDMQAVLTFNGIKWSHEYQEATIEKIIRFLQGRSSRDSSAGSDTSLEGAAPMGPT
# Chain of 6-phosphogluconate dehydrogenase, decarboxylating (Homo sapiens) (P52209 whole entry, looked up): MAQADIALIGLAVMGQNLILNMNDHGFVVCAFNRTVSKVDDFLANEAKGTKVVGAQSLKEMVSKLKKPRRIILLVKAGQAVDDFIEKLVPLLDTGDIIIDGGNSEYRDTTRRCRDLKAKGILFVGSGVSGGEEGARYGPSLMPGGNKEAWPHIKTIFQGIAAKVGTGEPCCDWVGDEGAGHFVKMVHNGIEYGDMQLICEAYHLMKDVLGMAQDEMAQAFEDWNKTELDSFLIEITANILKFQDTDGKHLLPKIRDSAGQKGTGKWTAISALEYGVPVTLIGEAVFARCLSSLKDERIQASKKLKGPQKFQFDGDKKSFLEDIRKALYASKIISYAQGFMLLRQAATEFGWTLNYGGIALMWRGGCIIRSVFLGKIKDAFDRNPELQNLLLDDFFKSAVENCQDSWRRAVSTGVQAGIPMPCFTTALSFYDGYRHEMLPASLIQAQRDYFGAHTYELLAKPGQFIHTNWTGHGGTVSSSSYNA
structure (smiles),measurement,setting,value
CC(=O)O[C@@H]1CC2C(C)(C)C(=O)[C@@H]3O[C@@H]3[C@]2(C)C2CC[C@]3(C)C(=CC(=O)O[C@H]3c3ccoc3)[C@@]21C (stereo not given in full),inhibition,[1],0.52% (inactive)
CS(=O)(=O)c1ccc([C@@H](O)[C@@H](CF)NC(=O)C(Cl)Cl)cc1,survival,[2],1.92 (inactive)
same,parasite load remaining,[3],110% (inactive) and 27.9% (inactive)
same,viability,[3],101% and 68.5%
same,insulin secretion stimulation,[4],1.8% (inactive)
same,viability decrease,[5],-7.1% (inactive)
same,tube area decrease,[6],10.2% (inactive)
same,GLP1 secretion stimulation,[7],0.9% (inactive)
same,inhibition of viability,[8],14.2% (inactive)
same,viability decrease (inhibition),[9],17.1% (inactive)
same,viability decrease (inhibition),[10],13.6% (inactive)
same,fold change,[11]; [18],0.925 (inactive) and 0.937 (inactive)
same,fold change,[11]; [19],0.927 and 1.15
same,cell count,[11]; [20],8300 and 9020
same,cell count,[11]; [21],8980 and 9620
same,z-score,[12]; [22],-0.214 (inactive) and 0.287 (inactive)
same,z-score,[12]; [23],-1.14 and -0.231
same,remaining NAD,[13],10 nM (inactive)
same,luciferase signal,[14],136 AU (inactive)
same,z-score,[15],-1.65 (inactive)
O=C(NCC1CCCCN1)c1cc(OCC(F)(F)F)ccc1OCC(F)(F)F (stereo not given),survival,[2],2.25 (inactive)
same,parasite load remaining,[3],-2.69% (inactive) and 85.7% (inactive) and 46.8% (inactive)
same,viability,[3],26.8% and 98.2% and 100%
same,insulin secretion stimulation,[4],3.7% (inactive)
same,viability decrease,[5],-3.9% (inactive)
same,tube area decrease,[6],-3.2% (inactive)
same,GLP1 secretion stimulation,[7],1.7% (inactive)
same,inhibition of viability,[8],21.7% (inactive)
same,viability decrease (inhibition),[9],1.6% (inactive)
same,viability decrease (inhibition),[10],-7.6% (inactive)
same,mean signal,[16],257 (inactive)
same,z-score,[12]; [22],-0.524 (inactive) and 0.18 (inactive)
same,z-score,[12]; [23],0.614 and 0.91
same,luciferase signal,[14],68 AU (inactive)
same,z-score,[15],-1.51 (inactive) and -0.39 (inactive) and 0.37 (inactive)
NC(=O)NCC(N)C(=O)O (stereo not given),inhibition,[1],-2.17% (inactive)
CC(=O)O[C@@H]1C[C@H]2C(C)(C)C(=O)[C@@H]3O[C@@H]3[C@]2(C)[C@H]2CC[C@@]3(C)[C@H](c4ccoc4)OC(=O)[C@H]4O[C@]43[C@@]21C,inhibition,[1],-3.37% (inactive)
CC(C)CCC[C@@H](C)[C@H]1CC[C@H]2[C@@H]3CC[C@H]4CCCC[C@]4(C)[C@H]3CC[C@]12C,inhibition,[1],11.6% (inactive)
C[N+]1(C)CCC(OC(=O)C(O)(c2ccccc2)C2CCCC2)C1 (stereo not given),survival,[2],3.83 (inactive)
same,insulin secretion stimulation,[4],1.8% (inactive)
same,viability decrease,[5],-4% (inactive)
same,tube area decrease,[6],-0.8% (inactive)
same,GLP1 secretion stimulation,[7],-0.5% (inactive)
same,inhibition of viability,[8],11.3% (inactive)
same,viability decrease (inhibition),[9],-15.2% (inactive)
same,viability decrease (inhibition),[10],2% (inactive)
same,mean signal,[16],254 (inactive)
same,red/green cell ratio (normalised),[17],0.8 (inactive)
same,normalised cell number,[17]; [24],1.28
same,normalised cell number,[17]; [25],1.02
same,cell count,[11]; [21],11400 and 10400 and 13800
same,z-score,[12]; [22],0.599 (inactive)
same,z-score,[12]; [23],0.684
same,remaining NAD,[13],10 nM (inactive)
same,z-score,[15],0.385 (inactive) and 0.61 (inactive)
NC1(C(=O)O)CCC1,inhibition,[1],2.05% (inactive)
CC(C)c1c(C(=O)Nc2ccccc2)c(-c2ccccc2)c(-c2ccc(F)cc2)n1CC[C@@H](O)C[C@@H](O)CC(=O)O,insulin secretion stimulation,[4],3.7% (inactive)
same,viability decrease,[5],95.5% (active)
same,tube area decrease,[6],67.8% (active)
same,GLP1 secretion stimulation,[7],5.8% (inactive)
same,inhibition of viability,[8],81.6% (active)
same,viability decrease (inhibition),[9],96.3% (active)
same,viability decrease (inhibition),[10],68.1% (active)
same,inhibition,[1],17.2% (inactive)
same,fold change,[11]; [18],1.27 (inactive)
same,fold change,[11]; [19],1.55
same,cell count,[11]; [20],5410
same,cell count,[11]; [21],4270
same,z-score,[12]; [22],-2.11 (inactive)
same,z-score,[12]; [23],-0.779
same,remaining NAD,[13],10 nM (inactive)
same,luciferase signal,[14],28 AU (inactive)
same,z-score,[15],-0.8 (inactive)
CS(=O)(=O)CCCCN=C=S,inhibition,[1],1.33% (inactive)
NCCCC(O)(P(=O)(O)O)P(=O)(O)O,parasite load remaining,[3],53.9% (inactive) and 32.7% (inactive)
same,viability,[3],103% and 67.5%
same,insulin secretion stimulation,[4],2.3% (inactive)
same,viability decrease,[5],6.9% (inactive)
same,tube area decrease,[6],-27.4% (inactive)
same,GLP1 secretion stimulation,[7],1.2% (inactive)
same,inhibition of viability,[8],1.17% (inactive)
same,viability decrease (inhibition),[9],-1.7% (inactive)
same,viability decrease (inhibition),[10],-3.8% (inactive)
same,red/green cell ratio (normalised),[17],1.07 (inactive)
same,normalised cell number,[17]; [24],1
same,normalised cell number,[17]; [25],1.08
same,fold change,[11]; [18],1.41 (inactive) and 0.87 (inactive) and 0.867 (inactive)
same,fold change,[11]; [19],0.419 and 4.85 and 1.52
same,cell count,[11]; [20],8960 and 12100 and 9780
same,cell count,[11]; [21],6340 and 13900 and 11300
same,z-score,[12]; [22],0.332 (inactive) and -1.05 (inactive) and 0.581 (inactive)
same,z-score,[12]; [23],0.0856 and -0.0862 and 0.207
same,remaining NAD,[13],10 nM (inactive)
same,luciferase signal,[14],144 AU (inactive)
same,z-score,[15],-2.05 (inactive) and 0.675 (inactive)
